Source: PubChem BioAssay AID493078 (National Center for Advancing Translational Sciences (NCATS), 2011)
The list shows a part of the results. Where a call stands in place of a potency, no number is given. Records with an inconclusive call do not appear. The source made the active and inactive calls. The call rests on the fitted dose curve; in most records, active means well fitted activation curve with a large enough effect; inconclusive means small, poorly fitted or top-dose-only effect; inactive means flat fitted curve, though single readings scatter. Where a SMILES comes first, the peptide text is derived from it. The star is where a group is joined. OPac = O=C(CO*)c1ccccc1; Bz = O=C(c1ccccc1)*

Target: Thyrotropin-releasing hormone receptor (Homo sapiens) (UniProt P34981)
Sequence (P34981 whole entry, looked up): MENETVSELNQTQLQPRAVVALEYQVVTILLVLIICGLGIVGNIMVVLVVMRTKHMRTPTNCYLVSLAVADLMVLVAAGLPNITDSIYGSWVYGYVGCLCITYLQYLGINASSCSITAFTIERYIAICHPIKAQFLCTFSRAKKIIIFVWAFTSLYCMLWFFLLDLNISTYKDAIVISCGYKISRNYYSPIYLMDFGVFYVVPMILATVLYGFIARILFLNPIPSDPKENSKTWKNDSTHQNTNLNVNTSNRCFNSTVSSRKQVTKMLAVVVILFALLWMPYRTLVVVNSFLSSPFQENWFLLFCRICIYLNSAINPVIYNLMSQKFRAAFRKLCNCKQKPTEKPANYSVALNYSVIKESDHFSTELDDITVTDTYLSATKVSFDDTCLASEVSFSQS
Assay: qHTS for Small Molecule Agonists and Allosteric Enhancers of Human TRH Receptor: Confirmation Screen for Agonists; further: nearly all actives have a fitted effect of over 75% in size
Conditions: TRHR-expressing cells, agonist activation read-out; series mostly up to 46.1 µM
Description: NIH Chemical Genomics Center [NCGC]
NIH Molecular Libraries Probe Centers Network [MLPCN]
Assay Submitter (PI): Marvin Gershengorn
This project aims to identify small drug-like molecules that activate (agonists) the thyrotropin releasing hormone (TRH) receptor (TRHR) or enhance its TRH-stimulated activity (allosteric enhancers). TRHR, a drug-accessible cell surface receptor expressed in specific brain regions, and its ligand TRH have been implicated in several central nervous system disorders, including depression and anxiety. Small molecule TRHR agonists or allosteric enhancers that are metabolically stable and able to cross the blood-brain barrier might serve as probes to elucidate the roles of brain TRH receptors in animal models, and might be valuable as lead compounds for the development of drugs to treat patients with central nervous system disorders.
Upon TRHR-Gq activation in TRHR cells, intracellular calcium is released from stores in the endoplasmic reticulum.
For the HTS assay freshly prepared cells are plated at a density of 2000/well in 3 ul of complete DMEM medium containing 10% serum in 1536-well plates and cultured over night at 37 C in a humidified incubator with 5% CO2. The next day, 2 ul of a no wash calcium dye (ABD Bioquest) was added to the cells and plates were incubated at room temperature for 1 hour. For the assay, assay plates were loaded into the FDSS kinetic plate reader. A 10 cycle (1 second/cycle) baseline measurement is taken and then the FDSS online 1536 pintool delivers 23 nl of compound library (as well as TRH controls) to the plate. The plate is measured for kinetically at 1 cycle/sec for 180 seconds and is considered to be the agonist portion of the assay (eg, compounds which activate a positive calcium response during this portion are flagged as potential agonists). Following the 180 second read, 1 ul of either an EC20 (positive modulation assay) is delivered by an onboard pipette head. Measurements are taken kinetically for an additional 180 seconds.
TRHR FDSS Screening Protocol
1. Reagent, 3 uL 2000 cells/well 1536 TC treated Black plate in media containing 10% FCS
2. Time, 18 hours, 33.5C 5% CO2 (cells grown at 37C)
3. Reagent, 2 uL ABD fluo-8 Ca dye
4. Time, 30 min-1.5hrs hours, Room temp (6 plates/batch)
5. Detector, EX 480/EM 530C, FDSS 10 cycles baseline (1sec/cycle)
6. Compound, 23 nL of stock solution from library
7. Detector, EX 480/EM 530C, FDSS 230 cycles (1sec/cycle) Agonist mode
8. Compound, 1 ul EC20 of TRH made up in HEPES HBSS, 10 nM final
9. Detector, EX 480/EM 530C, FDSS 100 cycles (1sec/cycle) Potentiator mode
Potency means the concentration at half of the fitted maximal effect.

SMILES | Potency
Cc1cc(C(=O)CCl)c(C)n1CC1COc2ccccc2O1 (stereo not given) | inactive
COc1ccc(Cl)cc1NC(=O)CN(C)Cc1ccc(OC)c(OC)c1 | inactive
CCOc1ncccc1C(=O)OCC(=O)N1c2ccccc2CC1C (stereo not given) | inactive
COc1cc(/C=C(\C#N)c2nc3ccccc3[nH]2)ccc1O | 20.6 µM (active)
CCc1ccccc1NC(=O)/C(=C/c1ccccc1)c1ccccc1 | inactive
O=C(Nc1ccccc1)c1cccnc1Nc1ccccc1 | inactive
Cc1cccn2c(=O)c3cc(C(=O)NC4CCCCC4)sc3nc12 | inactive
CCOC(=O)C1=C(O)/C(=C/c2cc(C)n(-c3ccccc3)c2C)N=C1C | inactive
Cn1cccc1C1(C(F)(F)F)NCCNC1=O (stereo not given) | inactive
CCc1nnc(NC(=O)[C@@H](NC(=O)c2cccc(C)c2)C(C)C)s1 | inactive
O=c1o[nH]c(-c2ccccc2)c1N=Nc1c(F)cccc1Cl | inactive
Cc1ccc(-c2cn(S(=O)(=O)c3cccc([N+](=O)[O-])c3)nc2N)cc1 | inactive
NC(N)=Nc1nc(-c2ccccc2)c2cc(Cl)ccc2n1 | inactive
Cc1c(/C=N\NC(=O)c2cc3ccccc3o2)c2ccccc2n1C | inactive
C/C(=C\c1ccco1)CN1CCC(N2CCC(C(=O)N3CCOCC3)CC2)CC1 | inactive
O=C1C(=O)N(CCCO)C(c2ccccc2)/C1=C(\O)c1ccc(Br)cc1 (stereo not given) | inactive
NS(=O)(=O)c1cccc(NC(=O)CSc2nc3ccccc3n2-c2ccccc2)c1 | inactive
O=C(CNC(=O)c1ccccc1)NCC(=O)OCC(=O)c1ccccc1 (Bz-Gly-Gly-OPac) | inactive
COc1ccc(CCn2ccc(O)c(Cc3ccc(Cl)cc3Cl)c2=O)cc1OC | inactive
C/C(=N/OC(=O)c1ccc(Br)cc1)c1ccc(C)cc1 | inactive

SMILES | Potency
CC(=O)N1CCN(CC(=O)Nc2ccc(C)c(F)c2)CC1 | inactive
Cc1nn(Cc2ccccc2)c(C)c1C(=O)N1CCN(CC(=O)Nc2ccccc2Cl)CC1 | inactive
CN(C(=O)CSc1nnc(Nc2ccccc2)s1)C1CCS(=O)(=O)C1 (stereo not given) | inactive
CC1(C)Cc2c(cnn2-c2cccc(F)c2)C(NC(=O)c2cc[n+]([O-])cc2)C1 (stereo not given) | inactive
Cc1cc(S(=O)(=O)c2cc3ccc(O)c(C)c3oc2=O)ccc1F | 20.6 µM (active)
COC(=O)c1cc(N2CCNCC2)nc2ccccc12 | inactive
CC1=C(C)CC(C(=O)NC(C)CCc2ccccc2)C(C(=O)O)C1 (stereo not given) | inactive
CC(C)c1nnc(NC(=O)CCC(=O)N2CCN(c3cccc(Cl)c3)CC2)s1 | inactive
Cc1csc(CN(C)C(=O)CC2C(=O)NCCN2CC(C)(C)C)n1 (stereo not given) | inactive
CC(=O)n1c(C=Nc2ccccc2)c(O)c2ccccc21 | 20.6 µM (active)
Cc1ccc(Cl)c(OCC(=O)N2CCc3ccccc3C2)c1 | inactive
CC(=O)c1cc(NC(=O)c2ccccc2)c(=O)oc1/C=C/N(C)C | 20.6 µM (active)
COc1cc(C2C3=C(CCCC3=O)OC3=C2C(=O)CCC3)ccc1OCC(=O)Nc1ccccc1 | inactive
N#Cc1ccc(Oc2cc(C(F)(F)F)nc(-c3ccccn3)n2)cc1 | inactive
CSc1nnnn1-c1c(C)cc(C)cc1C | inactive
O=c1[nH]c2cccnc2n(CCNc2ncc(C(F)(F)F)cc2Cl)c1=O | inactive
O=C(/C=C/c1ccc(N2CCOCC2)cc1)c1ccccc1 | 20.6 µM (active)
c1cnc(N2CCN(c3ccc4ccccc4n3)CC2)nc1 | inactive
O=C(CN1C(=O)c2cccc3cccc1c23)Nc1ccccc1 | inactive
COc1ccc(OCc2n[nH]c(=S)n2N)cc1 | inactive
